Experimental data taken from paper PMC5540273 (PLoS ONE, 2017).

Experiments:
Settings in all cases: concentration: 1 μM,replicates: in singlicate; n = 1
[1] = tested on: RPS6KA4(Kin.Dom.1-N-terminal)
[2] = tested on: RPS6KA4(Kin.Dom.2-C-terminal)
[3] = tested on: RPS6KA5(Kin.Dom.1-N-terminal)
[4] = tested on: RPS6KA5(Kin.Dom.2-C-terminal)
[5] = tested on: T1, RSK1(Kin.Dom.1-N-terminal)
T1 construct: gene RPS6KA1

[6] = tested on: T2, RSK1(Kin.Dom.2-C-terminal)
T2 construct: gene RPS6KA1

[7] = tested on: T3, RSK2(Kin.Dom.1-N-terminal)
T3 construct: gene RPS6KA3

[8] = tested on: T4, RSK2(Kin.Dom.2-C-terminal)
T4 construct: gene RPS6KA3

[9] = tested on: T5, RSK3(Kin.Dom.1-N-terminal)
T5 construct: gene RPS6KA2

[10] = tested on: T6, RSK3(Kin.Dom.2-C-terminal)
T6 construct: gene RPS6KA2

[11] = tested on: T7, RSK4(Kin.Dom.1-N-terminal)
T7 construct: gene RPS6KA6

[12] = tested on: T8, RSK4(Kin.Dom.2-C-terminal)
T8 construct: gene RPS6KA6

S6K1 = tested on: S6K1
SBK1 = tested on: SBK1
SGK2 = tested on: SGK2
SGK3 = tested on: SGK3
SGK = tested on: SGK
SIK2 = tested on: SIK2
SIK = tested on: SIK
SLK = tested on: SLK
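Further: KINOMEscan kinase panel screen.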

For `CC(C)N1C(=O)Cc2cc(Nc3ncc(C(F)(F)F)c(NCc4cccc(S(C)(=O)=O)c4)n3)ccc21`, the “%Inh” value [1] was 0%, the “%Inh” value [2] was 24% and the “%Inh” value [3] was 0%. For the same molecule, the “%Inh” value [4] was 22%, the “%Inh” value [5] was 21% and the “%Inh” value [6] was 19%. For the same molecule, the “%Inh” value [7] was 56%, the “%Inh” value [8] was 2% and the “%Inh” value [9] was 39%. The “%Inh” value [10] was 26%, the “%Inh” value [11] was 57% and the “%Inh” value [12] was 22%. The “%Inh” value (S6K1) was 31%, the “%Inh” value (SBK1) was 72% and the “%Inh” value (SGK2) was 30%. For the same molecule, the “%Inh” value (SGK3) was 28%, the “%Inh” value (SGK) was 46% and the “%Inh” value (SIK2) was 20%. The “%Inh” value (SIK) was 10% and the “%Inh” value (SLK) was 23%.
With `Cc1ccc(-n2nc(C(C)(C)C)cc2NC(=O)Nc2ccc(OCCN3CCOCC3)c3ccccc23)cc1` [GW839464] the “%Inh” value [1] was 23%, the “%Inh” value [2] was 0% and the “%Inh” value [3] was 2%. The “%Inh” value [4] was 18%, the “%Inh” value [5] was 100% and the “%Inh” value [6] was 0%. For the same molecule, the “%Inh” value [7] was 0%, the “%Inh” value [8] was 0% and the “%Inh” value [9] was 54%. The “%Inh” value [10] was 4%, the “%Inh” value [11] was 0% and the “%Inh” value [12] was 6%. For the same molecule, the “%Inh” value (S6K1) was 0%, the “%Inh” value (SBK1) was 0% and the “%Inh” value (SGK2) was 2%. For the same molecule, the “%Inh” value (SGK3) was 0%, the “%Inh” value (SGK) was 0% and the “%Inh” value (SIK2) was 0%. For the same molecule, the “%Inh” value (SIK) was 0% and the “%Inh” value (SLK) was 68%.
In the case of `Cl.Oc1cc(-c2nc(-c3ccccc3)[nH]c2-c2ccncc2)ccc1Cl` [SB-386023], the “%Inh” value [1] is reported as 0%, the “%Inh” value [2] is reported as 13% and the “%Inh” value [3] is reported as 1%. The “%Inh” value [4] was 0%, the “%Inh” value [5] was 4% and the “%Inh” value [6] was 23%. The “%Inh” value [7] was 0%, the “%Inh” value [8] was 0% and the “%Inh” value [9] was 0%. For the same molecule, the “%Inh” value [10] was 0%, the “%Inh” value [11] was 22% and the “%Inh” value [12] was 57%. For the same molecule, the “%Inh” value (S6K1) was 0%, the “%Inh” value (SBK1) was 24% and the “%Inh” value (SGK2) was 18%. For the same molecule, the “%Inh” value (SGK3) was 13%, the “%Inh” value (SGK) was 9% and the “%Inh” value (SIK2) was 0%. The “%Inh” value (SIK) was 20% and the “%Inh” value (SLK) was 81%.
With `CCn1c(-c2nonc2N)nc2c(C#CC(C)(C)O)nc(OCCN)cc21.Cl.Cl` [GSK902056] the “%Inh” value [1] was 0%, the “%Inh” value [2] was 79% and the “%Inh” value [3] was 23%. For the same molecule, the “%Inh” value [4] was 38%, the “%Inh” value [5] was 0% and the “%Inh” value [6] was 0%. For the same molecule, the “%Inh” value [7] was 10%, the “%Inh” value [8] was 22% and the “%Inh” value [9] was 19%. The “%Inh” value [10] was 0%, the “%Inh” value [11] was 2% and the “%Inh” value [12] was 0%. The “%Inh” value (S6K1) was 8%, the “%Inh” value (SBK1) was 36% and the “%Inh” value (SGK2) was 17%. The “%Inh” value (SGK3) was 0%, the “%Inh” value (SGK) was 0% and the “%Inh” value (SIK2) was 0%. The “%Inh” value (SIK) was 0% and the “%Inh” value (SLK) was 0%.
`Cc1occc1-c1nc(N)c(OC[C@@H](N)Cc2c[nH]c3ccccc23)cc1-c1cc2c(C)n[nH]c2cn1` [GSK1660450] was tested, and the “%Inh” value [1] was 7%, the “%Inh” value [2] was 0% and the “%Inh” value [3] was 72%. For the same molecule, the “%Inh” value [4] was 0%, the “%Inh” value [5] was 26% and the “%Inh” value [6] was 18%. For the same molecule, the “%Inh” value [7] was 98.1%, the “%Inh” value [8] was 24% and the “%Inh” value [9] was 87%. The “%Inh” value [10] was 0%, the “%Inh” value [11] was 99.1% and the “%Inh” value [12] was 0%. The “%Inh” value (S6K1) was 89%, the “%Inh” value (SBK1) was 3% and the “%Inh” value (SGK2) was 15%. The “%Inh” value (SGK3) was 84%, the “%Inh” value (SGK) was 20% and the “%Inh” value (SIK2) was 90.3%. The “%Inh” value (SIK) was 92.4% and the “%Inh” value (SLK) was 96.7%.
`CN(C)CCOc1ccc(-c2cc(-c3c[nH]nc3-c3ccccn3)ccn2)cc1` [GW835314] was tested, and the “%Inh” value [1] was 0%, the “%Inh” value [2] was 17% and the “%Inh” value [3] was 8%. For the same molecule, the “%Inh” value [4] was 1%, the “%Inh” value [5] was 0% and the “%Inh” value [6] was 40%. The “%Inh” value [7] was 21%, the “%Inh” value [8] was 16% and the “%Inh” value [9] was 84%. For the same molecule, the “%Inh” value [10] was 10%, the “%Inh” value [11] was 19% and the “%Inh” value [12] was 89%. For the same molecule, the “%Inh” value (S6K1) was 8%, the “%Inh” value (SBK1) was 21% and the “%Inh” value (SGK2) was 9%. For the same molecule, the “%Inh” value (SGK3) was 23%, the “%Inh” value (SGK) was 8% and the “%Inh” value (SIK2) was 15%. The “%Inh” value (SIK) was 21% and the “%Inh” value (SLK) was 36%.
In the case of `CC(C)Nc1cc(-c2ccc3c(N)n[nH]c3c2)nc(N)n1` [GSK2221681], the “%Inh” value [1] is reported as 0%, the “%Inh” value [2] is reported as 88% and the “%Inh” value [3] is reported as 0%. For the same molecule, the “%Inh” value [4] was 68%, the “%Inh” value [5] was 28% and the “%Inh” value [6] was 0%. The “%Inh” value [7] was 8%, the “%Inh” value [8] was 19% and the “%Inh” value [9] was 18%. For the same molecule, the “%Inh” value [10] was 12%, the “%Inh” value [11] was 41% and the “%Inh” value [12] was 12%. For the same molecule, the “%Inh” value (S6K1) was 1%, the “%Inh” value (SBK1) was 1% and the “%Inh” value (SGK2) was 0%. For the same molecule, the “%Inh” value (SGK3) was 7%, the “%Inh” value (SGK) was 0% and the “%Inh” value (SIK2) was 0%. The “%Inh” value (SIK) was 0% and the “%Inh” value (SLK) was 4%.
`COc1ccc(C[C@@H](CN)NC(=O)c2cc(Br)c(-c3ccnc4[nH]ccc34)s2)cc1.Cl.Cl` [GSK1389063] was tested, and the “%Inh” value [1] was 68%, the “%Inh” value [2] was 59% and the “%Inh” value [3] was 87%. The “%Inh” value [4] was 21%, the “%Inh” value [5] was 42% and the “%Inh” value [6] was 0%. The “%Inh” value [7] was 90.8%, the “%Inh” value [8] was 0% and the “%Inh” value [9] was 63%. The “%Inh” value [10] was 15%, the “%Inh” value [11] was 88% and the “%Inh” value [12] was 8%. For the same molecule, the “%Inh” value (S6K1) was 86%, the “%Inh” value (SBK1) was 81% and the “%Inh” value (SGK2) was 72%. The “%Inh” value (SGK3) was 97.2%, the “%Inh” value (SGK) was 74% and the “%Inh” value (SIK2) was 0%. The “%Inh” value (SIK) was 0% and the “%Inh” value (SLK) was 49%.
